For 15 targets, log2 fold change results are on record in the supplement of paper PMC10849652.

Experiment in all cases: log2 fold change, soluble protein after heating vs DMSO (PISA); higher = thermal stabilisation; K562 lysate, 10 uM; active = over 0.2 and 3.5 SD of the protein, either way, in both replicates (recomputed)
Compound in assay [1]: Cc1cn(-c2cc(NC(=O)c3ccc(C)c(Nc4nccc(-c5cccnc5)n4)c3)cc(C(F)(F)F)c2)cn1 [nilotinib]
The method, boiled down: (§1)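 Pellets of K562 cells were dounce-homogenised in PBS pH 7.4 with 1 mM MgCl2, and the crude extract was held at 1 mg/mL protein for a 30 min treatment with 10 μM compound. Aliquots were heated for 3 min over 48°C-58°C and pooled before NP-40 was added to 0.5% at 4°C. The supernatant from 21,000xg for 90 min was quantified by TMTpro 16plex LC-MS/MS with channel sums equalised. Values are reported from duplicates as log-two fold change in thermal stability relative to solvent controls.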

Compound in assay [2]: Cc1nc(Nc2n[nH]c3c2CN(C(=O)N[C@H](CN(C)C)c2ccccc2)C3(C)C)c2sccc2n1
The method, boiled down: as §1

Compound in assay [3]: Cc1nc(Nc2ncc(C(=O)Nc3c(C)cccc3Cl)s2)cc(N2CCN(CCO)CC2)n1 [dasatinib]
The gist of the method:
as §1

Compound in assay [4]: Cc1ncc(-c2ccnc(Nc3ccc(S(C)(=O)=O)cc3)n2)n1C(C)C
The gist of the method:
as §1

Compound in assay [5]: Cn1cc(-c2ccc3c(c2)CCN3C(=O)Cc2cccc(C(F)(F)F)c2)c2c(N)ncnc21
The method, boiled down:
as §1

Compound in assay [6]: Cn1cc(CNCC2CCN(c3ncc(C(=O)NO)cn3)CC2)c2ccccc21 [quisinostat]
The method, boiled down: as §1

Compound in assay [7]: Cn1cncc1[C@@](N)(c1ccc(Cl)cc1)c1ccc2c(c1)c(-c1cccc(Cl)c1)cc(=O)n2C [tipifarnib]
The gist of the method:
as §1

Compound in assay [8]: NC(=O)Nc1cc(-c2cccc(F)c2)sc1C(=O)N[C@H]1CCCNC1
The method, boiled down:
as §1

Compound in assay [9]: NC(=O)c1cnc(N[C@@H]2CCCC[C@@H]2N)nc1Nc1cccc(-n2nccn2)c1
The method, boiled down: as §1

Compound in assay [10]: NC1(c2ccc(-c3nc4ccn5c(=O)[nH]nc5c4cc3-c3ccccc3)cc2)CCC1
The method, boiled down: as §1

Of roughly 8,800 targets only a part is listed; those with a hit were picked by preference. About 0.5% of all pairs of compound and target were hits. Values without a mark were called inactive.

UniProt Q8TBX8, sequence (Q8TBX8 whole entry, looked up): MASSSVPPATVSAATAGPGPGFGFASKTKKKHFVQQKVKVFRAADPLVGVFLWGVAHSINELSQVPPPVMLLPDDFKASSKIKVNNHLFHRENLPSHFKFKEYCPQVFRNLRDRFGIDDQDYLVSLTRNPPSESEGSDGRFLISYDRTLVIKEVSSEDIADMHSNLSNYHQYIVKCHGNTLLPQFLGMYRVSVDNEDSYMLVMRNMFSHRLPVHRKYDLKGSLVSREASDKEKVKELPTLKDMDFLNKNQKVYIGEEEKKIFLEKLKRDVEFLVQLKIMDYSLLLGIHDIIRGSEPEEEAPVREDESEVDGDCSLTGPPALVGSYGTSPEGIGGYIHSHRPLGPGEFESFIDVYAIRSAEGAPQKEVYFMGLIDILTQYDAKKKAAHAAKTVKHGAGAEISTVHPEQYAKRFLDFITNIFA
UniProt O94913, sequence (O94913 whole entry, looked up): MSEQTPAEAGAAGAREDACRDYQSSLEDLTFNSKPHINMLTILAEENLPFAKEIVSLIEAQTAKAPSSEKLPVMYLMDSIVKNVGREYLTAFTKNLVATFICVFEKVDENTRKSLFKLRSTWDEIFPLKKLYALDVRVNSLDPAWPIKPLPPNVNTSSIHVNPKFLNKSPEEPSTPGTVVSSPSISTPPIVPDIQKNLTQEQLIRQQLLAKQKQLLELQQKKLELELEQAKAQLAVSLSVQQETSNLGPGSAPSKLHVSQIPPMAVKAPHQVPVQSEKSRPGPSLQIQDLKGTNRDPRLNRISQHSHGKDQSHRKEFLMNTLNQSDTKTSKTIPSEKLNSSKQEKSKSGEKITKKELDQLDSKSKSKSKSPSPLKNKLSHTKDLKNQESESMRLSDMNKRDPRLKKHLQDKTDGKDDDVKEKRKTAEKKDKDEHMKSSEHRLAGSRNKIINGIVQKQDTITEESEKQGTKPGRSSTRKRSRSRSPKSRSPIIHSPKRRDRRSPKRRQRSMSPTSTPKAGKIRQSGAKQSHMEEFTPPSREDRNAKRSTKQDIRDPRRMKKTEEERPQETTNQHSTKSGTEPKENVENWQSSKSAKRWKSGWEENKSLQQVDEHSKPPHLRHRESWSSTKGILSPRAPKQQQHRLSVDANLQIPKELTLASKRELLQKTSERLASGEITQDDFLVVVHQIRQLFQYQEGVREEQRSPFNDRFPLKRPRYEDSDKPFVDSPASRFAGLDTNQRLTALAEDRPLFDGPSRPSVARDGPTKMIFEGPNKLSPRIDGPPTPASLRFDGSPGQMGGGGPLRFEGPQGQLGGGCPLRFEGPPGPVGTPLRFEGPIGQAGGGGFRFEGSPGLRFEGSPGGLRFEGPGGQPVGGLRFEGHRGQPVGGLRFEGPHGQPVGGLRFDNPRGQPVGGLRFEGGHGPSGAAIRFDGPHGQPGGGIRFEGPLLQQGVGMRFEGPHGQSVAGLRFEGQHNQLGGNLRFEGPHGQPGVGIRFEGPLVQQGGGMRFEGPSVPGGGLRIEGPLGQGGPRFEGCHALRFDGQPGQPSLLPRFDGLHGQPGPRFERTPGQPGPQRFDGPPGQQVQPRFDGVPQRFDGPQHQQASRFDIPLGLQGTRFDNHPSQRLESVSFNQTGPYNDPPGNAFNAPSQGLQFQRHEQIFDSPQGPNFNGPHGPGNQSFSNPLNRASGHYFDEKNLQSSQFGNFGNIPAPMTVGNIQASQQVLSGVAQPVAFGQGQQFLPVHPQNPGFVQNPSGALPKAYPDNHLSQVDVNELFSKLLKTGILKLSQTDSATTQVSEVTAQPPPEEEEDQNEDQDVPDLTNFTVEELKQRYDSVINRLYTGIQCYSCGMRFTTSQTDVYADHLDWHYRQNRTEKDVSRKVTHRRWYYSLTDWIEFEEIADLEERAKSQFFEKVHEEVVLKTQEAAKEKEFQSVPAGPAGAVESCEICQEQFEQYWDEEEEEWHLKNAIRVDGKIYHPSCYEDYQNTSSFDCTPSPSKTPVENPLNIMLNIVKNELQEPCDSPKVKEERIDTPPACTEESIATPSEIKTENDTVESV
UniProt P15735, sequence (P15735 whole entry, looked up): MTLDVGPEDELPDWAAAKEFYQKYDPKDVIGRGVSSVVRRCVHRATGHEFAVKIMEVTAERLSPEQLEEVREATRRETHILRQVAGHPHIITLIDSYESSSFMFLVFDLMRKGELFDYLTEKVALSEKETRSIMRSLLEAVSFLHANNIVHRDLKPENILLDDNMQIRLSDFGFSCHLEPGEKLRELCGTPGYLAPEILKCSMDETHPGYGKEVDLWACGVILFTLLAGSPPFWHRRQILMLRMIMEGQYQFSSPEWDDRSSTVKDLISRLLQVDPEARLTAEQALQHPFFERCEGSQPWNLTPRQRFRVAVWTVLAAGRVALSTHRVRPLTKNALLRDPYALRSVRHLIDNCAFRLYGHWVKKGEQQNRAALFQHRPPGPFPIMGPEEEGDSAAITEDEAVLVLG
UniProt Q05655, sequence (Q05655 whole entry, looked up): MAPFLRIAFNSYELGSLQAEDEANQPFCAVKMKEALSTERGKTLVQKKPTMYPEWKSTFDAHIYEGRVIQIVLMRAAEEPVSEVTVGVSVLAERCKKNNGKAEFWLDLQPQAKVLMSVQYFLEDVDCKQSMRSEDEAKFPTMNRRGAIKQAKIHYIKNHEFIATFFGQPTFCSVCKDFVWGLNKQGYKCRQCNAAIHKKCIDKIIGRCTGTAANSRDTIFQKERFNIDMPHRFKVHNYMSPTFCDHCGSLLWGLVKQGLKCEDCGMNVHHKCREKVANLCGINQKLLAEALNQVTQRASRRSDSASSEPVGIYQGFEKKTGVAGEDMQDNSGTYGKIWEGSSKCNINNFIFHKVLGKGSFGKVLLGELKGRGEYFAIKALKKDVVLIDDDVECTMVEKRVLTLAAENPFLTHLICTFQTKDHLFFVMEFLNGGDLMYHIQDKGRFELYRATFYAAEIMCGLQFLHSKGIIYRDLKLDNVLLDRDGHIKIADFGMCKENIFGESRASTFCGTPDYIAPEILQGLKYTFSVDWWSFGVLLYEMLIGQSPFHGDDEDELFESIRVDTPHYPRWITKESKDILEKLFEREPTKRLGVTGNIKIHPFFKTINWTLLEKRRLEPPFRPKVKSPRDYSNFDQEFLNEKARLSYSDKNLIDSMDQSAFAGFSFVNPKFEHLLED
UniProt P50336, sequence (P50336 whole entry, looked up): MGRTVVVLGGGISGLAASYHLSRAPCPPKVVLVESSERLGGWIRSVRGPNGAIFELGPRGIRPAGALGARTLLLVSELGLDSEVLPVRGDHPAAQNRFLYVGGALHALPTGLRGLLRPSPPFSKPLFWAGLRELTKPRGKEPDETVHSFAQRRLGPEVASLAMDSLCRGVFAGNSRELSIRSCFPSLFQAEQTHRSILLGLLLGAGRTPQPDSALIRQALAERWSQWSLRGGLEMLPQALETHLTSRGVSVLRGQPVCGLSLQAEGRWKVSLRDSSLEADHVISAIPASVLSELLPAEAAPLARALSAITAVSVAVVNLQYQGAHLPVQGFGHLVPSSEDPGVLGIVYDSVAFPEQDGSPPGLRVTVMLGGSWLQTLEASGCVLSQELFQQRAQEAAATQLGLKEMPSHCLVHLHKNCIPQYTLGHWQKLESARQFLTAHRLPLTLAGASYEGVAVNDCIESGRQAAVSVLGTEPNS
UniProt O14744, sequence (O14744 whole entry, looked up): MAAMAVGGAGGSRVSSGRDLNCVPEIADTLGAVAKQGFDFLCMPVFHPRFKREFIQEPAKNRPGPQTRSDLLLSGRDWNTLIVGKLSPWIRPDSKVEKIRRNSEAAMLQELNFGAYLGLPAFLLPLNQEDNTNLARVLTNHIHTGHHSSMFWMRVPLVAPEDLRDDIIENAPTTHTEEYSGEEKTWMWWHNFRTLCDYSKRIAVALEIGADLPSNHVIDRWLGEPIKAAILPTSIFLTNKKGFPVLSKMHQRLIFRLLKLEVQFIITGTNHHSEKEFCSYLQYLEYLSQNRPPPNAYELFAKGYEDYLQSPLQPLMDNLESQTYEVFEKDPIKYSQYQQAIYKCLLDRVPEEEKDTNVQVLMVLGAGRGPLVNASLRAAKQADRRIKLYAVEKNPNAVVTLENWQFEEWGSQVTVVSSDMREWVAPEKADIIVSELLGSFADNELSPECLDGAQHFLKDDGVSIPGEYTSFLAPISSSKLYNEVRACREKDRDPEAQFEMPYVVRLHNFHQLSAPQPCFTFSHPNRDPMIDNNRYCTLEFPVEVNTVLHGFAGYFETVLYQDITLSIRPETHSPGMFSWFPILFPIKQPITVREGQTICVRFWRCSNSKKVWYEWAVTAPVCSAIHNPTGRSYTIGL
UniProt P07737, sequence (P07737 whole entry, looked up): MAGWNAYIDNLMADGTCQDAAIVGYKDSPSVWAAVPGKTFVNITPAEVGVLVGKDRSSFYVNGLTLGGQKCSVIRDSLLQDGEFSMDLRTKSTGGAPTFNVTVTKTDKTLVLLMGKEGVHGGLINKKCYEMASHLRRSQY
UniProt Q9P215, sequence (Q9P215 whole entry, looked up): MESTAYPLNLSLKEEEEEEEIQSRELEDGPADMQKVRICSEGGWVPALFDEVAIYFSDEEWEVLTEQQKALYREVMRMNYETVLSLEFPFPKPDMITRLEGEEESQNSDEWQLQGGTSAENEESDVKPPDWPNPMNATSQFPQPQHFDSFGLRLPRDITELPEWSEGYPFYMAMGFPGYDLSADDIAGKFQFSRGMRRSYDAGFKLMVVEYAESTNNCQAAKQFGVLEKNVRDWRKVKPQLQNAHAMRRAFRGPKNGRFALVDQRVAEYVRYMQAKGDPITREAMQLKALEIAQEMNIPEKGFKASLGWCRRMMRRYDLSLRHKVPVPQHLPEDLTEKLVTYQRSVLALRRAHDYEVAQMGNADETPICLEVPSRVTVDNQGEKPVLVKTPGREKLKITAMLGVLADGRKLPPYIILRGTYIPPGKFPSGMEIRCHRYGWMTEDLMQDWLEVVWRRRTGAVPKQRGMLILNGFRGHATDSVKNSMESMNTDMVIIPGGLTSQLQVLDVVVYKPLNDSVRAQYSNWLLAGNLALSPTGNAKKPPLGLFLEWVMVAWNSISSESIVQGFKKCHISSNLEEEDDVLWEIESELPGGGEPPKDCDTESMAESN

Regarding PRKAR2A (UniProt P13861), the log2 fold change in assay [1] is -0.036; in assay [2], -0.051; in assay [3], -0.065; in assay [4], -0.016; in assay [5], 0.017; in assay [6], 0.02. Moreover, the log2 fold change in assay [7] is 0.025; in [8], -0.198; in assay [9], -0.037; in assay [10], -0.011.

Turning to PPP2R5C isoform 4 (UniProt Q13362), the log2 fold change in assay [1] was -0.012; in [2], -0.005; in [3], 0.031; in assay [4], -0.002; in assay [5], 0.017; in [6], -0.126. For the same target, the log2 fold change in assay [7] was 0.021; in [8], 0.079; in assay [9] it was -0.013; in assay [10], -0.04.

Turning to PFN1 (UniProt P07737), the log2 fold change in [1] was -0.002; in [2], 0.002; in [3] it was 0.022; in assay [4] it was -0.008; in [5] it was -0.006; in assay [6], 0.008. The log2 fold change in assay [7] was 0.03; in assay [8], -0.018; in [9] it was -0.018; in assay [10] it was 0.014.

In the case of PPOX (UniProt P50336), the log2 fold change is 0.227 in [1]; -0.001 in assay [2]; 0.086 in assay [3]; 0.054 in [4]; -0.004 in assay [5]; 0.129 in assay [6]. For the same target, the log2 fold change in [7] was -0.012; in assay [8], -0.019; in assay [9], -0.008; in assay [10], -0.036.

On to PIP4K2C (UniProt Q8TBX8), for which the log2 fold change in [1] was 0.169; in [2], -0.015; in assay [3], 0.047; in assay [4], 0.298; in assay [5] it was 0.029; in assay [6] it was -0.095. Further, the log2 fold change in assay [7] is -0.012; in assay [8], 0.035; in assay [9], 0.033; in assay [10], -0.085.

For PRKCD (UniProt Q05655), the log2 fold change in assay [1] was 0.002; in [2], 0.193; in [3], -0.053; in [4], 0.056; in assay [5], 0; in assay [6], 0.002. Moreover, the log2 fold change in assay [7] was -0.013; in assay [8] it was -0.013; in assay [9], 0.218; in assay [10] it was 0.021.

Turning to POGK (UniProt Q9P215), the log2 fold change in assay [1] was -0.04; in assay [2], 0.005; in assay [3], -0.068; in assay [4] it was -0.001; in [5] it was -0.023; in assay [6] it was -0.086. For the same target, the log2 fold change in assay [7] is 0.007; in assay [8], 0.108; in assay [9], 0.008; in assay [10] it was -0.006.

For the target PCF11 (UniProt O94913), the log2 fold change in [1] was -0.003; in assay [2], -0.001; in [3], -0.042; in assay [4], 0.023; in assay [5], -0.017; in [6], -0.004. Also, the log2 fold change is -0.029 in assay [7], 0.019 in assay [8], -0.013 in assay [9] and -0.012 in [10].

Take PHKB isoform 3 (UniProt Q93100): the log2 fold change in assay [1] is -0.007; in assay [2] it was 0.121; in assay [3] it was -0.023; in assay [4] it was 0.001; in assay [5], 0.008; in assay [6], -0.063. Further, the log2 fold change is -0.035 in [7], 0.28 (active) in [8], 0.004 in assay [9] and -0.058 in [10].

In the case of PFKFB2 (UniProt O60825), the log2 fold change in [1] is -0.04; in assay [2], 0.011; in [3], 0.017; in [4], -0.043; in [5] it was 0.014; in assay [6], 0.024. The log2 fold change in assay [7] is -0.011; in [8], -0.046; in [9], -0.003; in assay [10] it was -0.009.

PHKG2 (UniProt P15735): the log2 fold change is -0.022 in [1]; 0.598 (active) in assay [2]; -0.03 in assay [3]; 0.046 in [4]; 0.037 in assay [5]; -0.069 in [6]. For the same target, the log2 fold change in assay [7] was 0.038; in [8], 0.979 (active); in assay [9] it was -0.042; in assay [10] it was -0.073.

On to PRMT5 (UniProt O14744), for which the log2 fold change is 0 in assay [1]; 0.005 in [2]; 0.094 in assay [3]; -0.024 in assay [4]; -0.028 in assay [5]; -0.027 in [6]. The log2 fold change is 0 in assay [7], 0.035 in assay [8], -0.015 in [9] and -0.019 in assay [10].

As for POLR2G (UniProt P62487), the log2 fold change in assay [1] is 0.01; in assay [2] it was -0.02; in assay [3] it was -0.024; in [4], 0.007; in [5], 0; in assay [6], 0.01. Besides, the log2 fold change in [7] was 0.007; in [8], 0.001; in [9] it was 0.011; in [10], -0.016.

Regarding PTPN23 (UniProt Q9H3S7), the log2 fold change is -0.003 in [1]; -0.029 in assay [2]; -0.034 in [3]; -0.002 in [4]; 0.01 in [5]; 0.002 in assay [6]. The log2 fold change in assay [7] was 0; in assay [8], 0.024; in assay [9], 0.025; in [10] it was 0.005.

Regarding PSMB9 (UniProt P28065), the log2 fold change in [1] is 0.019; in assay [2] it was 0.092; in [3], -0.031; in assay [4], -0.098; in assay [5], -0.033; in assay [6] it was -0.213. Further, the log2 fold change was 0.024 in assay [7], 0.027 in assay [8], 0.034 in [9] and -0.076 in [10].
